The results in this text go back to the supplement of paper PMC10338343.

± gives the standard deviation.

Assay [1] has as its system MILI (PIWIL2) piRISC loaded with L1MC piRNA (26 nt). Put plainly: pre-steady-state target cleavage rate (min^-1); guide: L1MC piRNA 5'p-UAACUAAAUACUAUGCAAGCUGUAGG; higher = faster piRNA-guided slicing of the target. As to conditions: auxiliary factor: 500 nM mouse GTSF1. The method, boiled down: (§1)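 In Cleave-'n-Seq, a transcribed, DNA-blocked target RNA library (0.1 nM) was combined with 1 nM active affinity-purified piRISC bearing one synthetic guide, with or without 500 nM GTSF1 partner protein. Reactions ran in HEPES–potassium acetate buffer at 33 °C for 0–8 or 0–960 min. Uncleaved targets were sequenced and normalised to depth and to weakly complementary targets, three trials were pooled, and k3 was capped at 0.0001 min^-1. The pre-steady-state cleavage rate was obtained by fitting a burst-and-steady-state model.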

The test system of assay [2] is EfPiwi piRISC loaded with L1MC piRNA (26 nt). Kind of assay: pre-steady-state target cleavage rate (min^-1); auxiliary factor: 500 nM Ephydatia muelleri Gtsf1; guide: L1MC piRNA 5'p-UAACUAAAUACUAUGCAAGCUGUAGG; MIWI and MILI are mouse PIWI proteins and EfPiwi is from a freshwater sponge; tags in brackets are library labels; higher = faster piRNA-guided slicing of the target. In a few lines: as §1

Take UCCUGCUACAGCUUGCAUAGUAUUUAGAUA: the “pre-steady-state target cleavage rate” value in assay [1] amounted to 0.15 ± 0.029; in assay [2], 0.00539 ± 0.0023.

On to UCCUGCUAGAGCUUGCAUAGUAUUUUCAAA, for which the “pre-steady-state target cleavage rate” value stood at 0.0124 ± 0.0058 in assay [1] and 0.00315 ± 0.0025 in assay [2].

Regarding UCCUGCUACAGCAUGCAUACUAUUUAGUUA, the “pre-steady-state target cleavage rate” value turned out to be 0.148 ± 0.028 in assay [1] and 0.00525 ± 0.0021 in assay [2].

Regarding UCCUGCUACAGCUUGCAUAGUAAAUAGUUA, the “pre-steady-state target cleavage rate” value came to 0.17 ± 0.027 in assay [1] and 0.00532 ± 0.0029 in assay [2].
